# Measurements reported in PubChem BioAssay.
# Records with an inconclusive call do not appear. Active and inactive are the calls of the source. Unless noted, no stated cut-off is given here; in the data, active means inhibition above about 80%; inactive means the rest.
# Experiments:
# [1] = growth inhibition of DIPG glioma cells, dose response, cell-based, JHH-DIPG-1, MIPE4.0, CellTiter-Glo, qHTS (AID 1347062; cut-off not given, nearly all actives have AC50 up to about 27 µM); settings: JHH-DIPG-1 viability, CellTiter-Glo ATP luminescence
# [2] = growth inhibition of DIPG glioma cells, dose response, cell-based, SU-DIPG-XIII, MIPE5.0, CellTiter-Glo, qHTS (AID 1347064; cut-off not given, nearly all actives have AC50 up to about 23 µM); settings: SU-DIPG-XIII viability, CellTiter-Glo ATP luminescence
# [3] = viability loss in pontine glioma line – cell-based, SU-DIPG-XXV, MIPE5.0, CellTiter-Glo, qHTS, dose response (AID 1347065; cut-off not given, nearly all actives have AC50 up to about 26 µM;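 further: cells exposed to compound for 48 hours before ATP readout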); settings: CellTiter-Glo ATP luminescence
# [4] = JHH-DIPG-1 glioma cell viability, MIPE5.0 library, CellTiter-Glo luminescence, qHTS (AID 1347067; cut-off not given, nearly all actives have AC50 up to about 26 µM;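 further: cells exposed to compound for 48 hours before readout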); settings: JHH-DIPG-1 glioma viability, CellTiter-Glo ATP luminescence
# [5] = SU-DIPG-XXV glioma cell viability, MIPE5.0 library, qHTS (AID 1347068; cut-off not given, nearly all actives have IC50 up to about 30 µM)
# [6] = LFS_MB_1R medulloblastoma cell growth inhibition, synergistic combos for chromothripsis tumors, cisplatin or BGB combos (AID 1671452); settings: LFS_MB_1R medulloblastoma cells, stronger effect = higher value;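 further: cells exposed for 96 hours before readout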
# [7] = CRL2098 osteosarcoma cell growth inhibition, synergistic combos for chromothripsis tumors, BGB or cisplatin IC20 combos (AID 1671454); settings: CRL2098 osteosarcoma cells, drug combinations, stronger effect = higher value;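 further: cells exposed for 96 h before readout; 0% = vehicle DMSO and 100% = killing by high DMSO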
# [8] = HD-MB03 medulloblastoma cell growth inhibition, synergistic combos for chromothripsis tumors, BGB or cisplatin IC20 combos (AID 1671455; in the data active means inhibition above about 83%;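 further: 0% = vehicle DMSO and 100% = high DMSO as cytotoxic control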); settings: HD-MB03 medulloblastoma cells, stronger effect = higher value
# [9] = UWB1.289 ovarian carcinoma cell growth inhibition, synergistic combos for chromothripsis tumors, BGB or cisplatin combos (AID 1671456); settings: UWB1.289 ovarian carcinoma cells, stronger effect = higher value;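 further: cells exposed to compound for four days; 0% = vehicle DMSO and 100% = killing by high DMSO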
# [10] = LFS_MB_2R medulloblastoma cell growth inhibition, synergistic combos for chromothripsis tumors, cisplatin combos (AID 1671457); settings: LFS_MB_2R medulloblastoma cells, stronger effect = higher value;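 further: cells exposed to compound for four days before readout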
# [11] = UWB1.289_BRCA1 ovarian cancer growth, cell-based, BGB or cisplatin combinations (AID 1671459); settings: UWB1.289 BRCA1 ovarian carcinoma, drug combinations, stronger effect = higher value
# [12] = human astrocyte viability loss, single and combined drugs, cytotoxicity control for chromothriptic childhood tumor combination screen, cell-based, BGB or cisplatin IC20 combos (AID 1671460); settings: Human astrocytes, drug combinations, stronger effect = higher value;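 further: cells exposed to compounds for 96 hours before viability readout; 0% = vehicle and 100% = killing control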
# [13] = growth inhibition of BT084 medulloblastoma cells, cell-based, ICGC_MB145, cisplatin and BGB IC40 combos (AID 1671461); settings: drug combinations, stronger effect = higher value;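 further: cells exposed to drugs for 96 hours; 0% = vehicle DMSO and 100% = high DMSO full killing control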
# [14] = growth inhibition of RCMB18 medulloblastoma cells, cell-based, cisplatin and BGB IC40 combos (AID 1671462); settings: stronger effect = higher value;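 further: cells exposed to compound for four days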
# [15] = growth inhibition of CRL1545 osteosarcoma cells, cell-based, cisplatin and BGB IC20 combos (AID 1671464); settings: stronger effect = higher value;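 further: cells exposed to compound for 96 hours before readout; 0% = vehicle DMSO and 100% = high DMSO killing control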
# [16] = target: Mitogen-activated protein kinase 7 (Homo sapiens) (UniProt Q13164); assay: ERK5 transactivation activators in reporter cells, primary screen, cell-based, HTS (AID 1508626;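 active means luciferase signal above three times the same-plate solvent-only control wells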;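 further: luciferase driven by Gal4-ERK5 fusion binding five Gal4 sites before minimal TATA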); settings: HeLa Gal4-ERK5 transactivation, 18 h, at 5 µM, stronger effect = higher value
# Mitogen-activated protein kinase 7 (Homo sapiens), sequence (Q13164 whole entry, looked up, the tested form may be a part): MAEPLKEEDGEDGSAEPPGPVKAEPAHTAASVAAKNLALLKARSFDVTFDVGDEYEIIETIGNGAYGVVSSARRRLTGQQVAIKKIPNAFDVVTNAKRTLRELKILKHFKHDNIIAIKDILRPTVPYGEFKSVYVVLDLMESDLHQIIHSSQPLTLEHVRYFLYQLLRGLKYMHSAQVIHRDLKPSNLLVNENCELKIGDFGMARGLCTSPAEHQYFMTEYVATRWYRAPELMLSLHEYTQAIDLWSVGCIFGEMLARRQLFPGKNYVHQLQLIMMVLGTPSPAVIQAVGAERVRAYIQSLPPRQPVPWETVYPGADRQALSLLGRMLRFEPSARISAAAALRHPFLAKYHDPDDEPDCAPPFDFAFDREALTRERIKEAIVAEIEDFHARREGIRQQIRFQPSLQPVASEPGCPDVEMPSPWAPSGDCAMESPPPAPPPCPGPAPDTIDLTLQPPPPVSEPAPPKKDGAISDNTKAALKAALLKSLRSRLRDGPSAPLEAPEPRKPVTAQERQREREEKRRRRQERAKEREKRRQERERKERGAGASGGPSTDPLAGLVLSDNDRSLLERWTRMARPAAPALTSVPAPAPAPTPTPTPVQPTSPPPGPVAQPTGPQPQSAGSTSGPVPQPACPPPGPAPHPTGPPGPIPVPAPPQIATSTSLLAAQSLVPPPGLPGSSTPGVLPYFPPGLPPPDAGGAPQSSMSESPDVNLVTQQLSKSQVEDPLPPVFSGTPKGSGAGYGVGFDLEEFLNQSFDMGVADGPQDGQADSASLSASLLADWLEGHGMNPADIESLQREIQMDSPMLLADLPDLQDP
# [17] = viability rescue of complex I mutant cybrids, primary screen, cell-based, galactose medium, ATP luminescence (AID 1645843;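 active means z-score of at least 1.8 in each of two replicates, scored against plate mean and spread of sample wells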;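 further: positive z means more ATP and so rescue of galactose-driven cybrid death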); settings: complex I mutant cybrid cells, 72 h, stronger effect = higher value
# [18] = growth inhibition of DIPG glioma cells, dose response, cell-based, SU-DIPG-IV, MIPE4.0, CellTiter-Glo, qHTS (AID 1347063; cut-off not given, nearly all actives have AC50 up to about 30 µM;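 further: compound exposure lasted 48 hours before the viability readout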); settings: SU-DIPG-IV viability, CellTiter-Glo ATP luminescence
# [19] = measured here: combination with BGB IC40, at 0.05 µM
# [20] = measured here: combination with cisplatin, at 0.5 µM
# [21] = measured here: combination with cisplatin, at 5 µM
# [22] = measured here: combination with BGB at IC20, at 0.5 µM
# [23] = measured here: combination with cisplatin at IC20, at 0.5 µM
# [24] = measured here: combo with BGB at IC20, at 0.5 µM
# [25] = measured here: combo with cisplatin at IC20, at 0.5 µM
# [26] = measured here: inhibition with BGB combination, at 0.05 µM
# [27] = measured here: inhibition with cisplatin combination, at 0.05 µM
# [28] = BGB combination, concentration series, at 5 µM
# [29] = cisplatin combination, concentration series, at 5 µM
# [30] = measured here: combo with BGB IC20, at 0.5 µM
# [31] = measured here: combo with cisplatin IC20, at 0.5 µM
# [32] = cisplatin combination, at 0.5 µM
# [33] = measured here: BGB IC40 combination 0.05 uM, at 0.05 µM
smiles,measurement,setting,value
CNC1CCCN(c2c(F)cc3c(=O)c(C(=O)O)cn(C4CC4)c3c2OC)C1 (centres undefined),outcome,[1],inactive
same,outcome,[2],inactive
same,outcome,[3],inactive
same,outcome,[4],inactive
same,outcome,[5],inactive
same,inhibition,[6]; at 0.5 µM,-44.6% (inactive)
same,inhibition,[6]; [19],-12.2%
same,inhibition,[6]; [20],-60.6%
same,inhibition,[6]; [21],-26%
same,inhibition,[7]; at 0.5 µM,-81.1% (inactive)
same,inhibition,[7]; [22],-82.3%
same,inhibition,[7]; [23],-105%
same,inhibition,[8]; at 0.5 µM,-11% (inactive)
same,inhibition,[8]; [24],-20.4%
same,inhibition,[8]; [25],-17.8%
same,inhibition,[9]; at 0.5 µM,-14.8% (inactive)
same,inhibition,[9]; [26],-34.6%
same,inhibition,[9]; [27],0.742%
same,inhibition,[10]; at 0.5 µM,-13.2% (inactive)
same,inhibition,[10]; [20],-14.1%
same,inhibition,[10]; [21],-12.8%
same,inhibition,[11]; [28],-8.91%
same,inhibition,[11]; at 0.5 µM,-19.1% (inactive)
same,inhibition,[11]; [29],-12.5%
same,inhibition,[12]; at 0.5 µM,2.51% (inactive)
same,inhibition,[12]; [30],-0.992%
same,inhibition,[12]; [31],-5.96%
same,inhibition,[13]; at 0.5 µM,-3.94% (inactive)
same,inhibition,[13]; [32],-12.4%
same,inhibition,"[13]; cisplatin combination, at 5 µM",-20.7%
same,inhibition,[13]; [33],-4.46%
same,inhibition,"[13]; single agent, at 5 µM",-9.28%
same,inhibition,[14]; at 0.5 µM,-11% (inactive)
same,inhibition,"[14]; cisplatin combo, at 5 µM",-11%
same,inhibition,"[14]; measured here: BGB IC40 combination, at 0.05 µM",-0.266%
same,inhibition,[14]; [20],-4.57%
same,inhibition,"[14]; single agent, at 5 µM",-28%
same,inhibition,[15]; at 0.5 µM,-47.5% (inactive)
same,inhibition,"[15]; measured here: with BGB IC20 combination, at 0.5 µM",-52.5%
same,inhibition,"[15]; measured here: with cisplatin IC20 combination, at 0.5 µM",-45%
same,inhibition,"[15]; single agent, at 0.05 µM",2.8%
same,inhibition,"[15]; single agent, at 5 µM",-16.1%
CNCCCC1c2ccccc2C=Cc2ccccc21,luciferase signal,[16],40 AU (inactive)
same,z-score,[17],-1.15 (inactive)
CN1CCN(c2c(F)cc3c(=O)c(C(=O)O)cn(CCF)c3c2F)CC1,outcome,[1],inactive
same,outcome,[18],inactive
same,z-score,[17],0.245 (inactive)
same,inhibition,[6]; at 0.5 µM,-3.54% (inactive)
same,inhibition,[6]; [19],5.98%
same,inhibition,[6]; [20],2.19%
same,inhibition,[6]; [21],-16.1%
same,inhibition,[7]; at 0.5 µM,11.6% (inactive)
same,inhibition,[7]; [22],-0.381%
same,inhibition,[7]; [23],26.4%
same,inhibition,[8]; at 0.5 µM,6.76% (inactive)
same,inhibition,[8]; [24],8.44%
same,inhibition,[8]; [25],5.72%
same,inhibition,[9]; at 0.5 µM,9.66% (inactive)
same,inhibition,[9]; [26],-0.955%
same,inhibition,[9]; [27],3.11%
same,inhibition,[10]; at 0.5 µM,7.8% (inactive)
same,inhibition,[10]; [20],7.66%
same,inhibition,[10]; [21],-16.2%
same,inhibition,[11]; [28],7.04%
same,inhibition,[11]; at 0.5 µM,5.73% (inactive)
same,inhibition,[11]; [29],-0.678%
same,inhibition,[12]; at 0.5 µM,5.13% (inactive)
same,inhibition,[12]; [30],2.15%
same,inhibition,[12]; [31],3.47%
same,inhibition,[13]; at 0.5 µM,-2.41% (inactive)
same,inhibition,[13]; [32],-7.17%
same,inhibition,"[13]; cisplatin combination, at 5 µM",4.75%
same,inhibition,[13]; [33],34.4%
same,inhibition,"[13]; single agent, at 5 µM",1.35%
